Measurements from PubChem BioAssay (NCI).
About 83,000 compounds went through this panel and 20% of them were active in at least one assay; those are over-represented in the sample as a whole.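 Single-dose data. Exposure time 48 hours. Values below 10 considered active.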 Unmarked numbers belong to inactive results. Active and inactive are the calls of the source.

Assays:
Assay in all cases: NCI-60 one-dose screen, 48 h (100 = growth as untreated, 0 = no growth, -100 = all killed)
SR leukemia = settings: 10 µM unless noted
RPMI-8226 leukemia = settings: 10 µM unless noted
OVCAR-8 ovarian = settings: 10 µM unless noted
OVCAR-5 ovarian = settings: 10 µM unless noted
IGROV1 ovarian = settings: 10 µM unless noted
OVCAR-3 ovarian = settings: 10 µM unless noted
HS 578T breast = settings: 10 µM unless noted
NCI/ADR-RES ovarian = settings: 10 µM unless noted
SK-OV-3 ovarian = settings: 10 µM unless noted
OVCAR-4 ovarian = settings: 10 µM

Row | Structure (SMILES) | growth (SR leukemia) | growth (RPMI-8226 leukemia) | growth (OVCAR-8 ovarian) | growth (OVCAR-5 ovarian) | growth (IGROV1 ovarian) | growth (OVCAR-3 ovarian) | growth (HS 578T breast) | growth (NCI/ADR-RES ovarian) | growth (SK-OV-3 ovarian) | growth (OVCAR-4 ovarian)
1 | NC(=O)c1cccc(-c2ccc(S(=O)(=O)Nc3ccc4c(c3)N(C(=O)C3CC3)CCC4)cc2)c1 | 50.5% | 43.7% | 57% | 64.8% | 37.1% | 15.8% | 17.9% | 104% |  | 
2 | C=C(C)[C@@H]1CC[C@]2(C(N)=O)CC[C@]3(C)[C@H](CC[C@@H]4[C@@]5(C)CC[C@H](O)C(C)(C)[C@@H]5CC[C@]43C)[C@@H]12 | 15.5% [100 µM] | -19.8% [100 µM] (active) | -64.8% [100 µM] (active) | -21.6% [100 µM] (active) | -58.1% [100 µM] (active) |  | -1.7% [100 µM] (active) | -8.91% [100 µM] (active) | -45.7% [100 µM] (active) | 
3 | N#C/C(C(=O)c1ccccc1)=C1/C(=O)Nc2ccc(F)cc21 | 118% | 104% | 101% | 106% | 97.4% |  | 98.6% | 97.5% | 84.5% | 
4 | CC1(C)CC[C@]2(C(N)=O)CC[C@]3(C)C(=CC[C@@H]4[C@@]5(C)C/C(=C/c6ccncc6)C(=O)C(C)(C)[C@@H]5CC[C@]43C)[C@@H]2C1 | 2.61% [100 µM] (active) | -29.1% [100 µM] (active) | -28.6% [100 µM] (active) | -81.9% [100 µM] (active) | -72.3% [100 µM] (active) | -69.5% [100 µM] (active) | -22.1% [100 µM] (active) | -48% [100 µM] (active) | -45.7% [100 µM] (active) | 
5 | C=C(CN=[N+]=[N-])[C@@H]1CC[C@]2(C)[C@H](CC[C@@H]3[C@H]4[C@H]5OC(=O)[C@@]4(CCC5(C)C)CC[C@]32C)[C@@]1(C)CCC#N | 64% [100 µM] | 57% [100 µM] | 92.2% [100 µM] | 98.3% [100 µM] | 106% [100 µM] | 82.5% [100 µM] | 88.5% [100 µM] | 90.8% [100 µM] |  | 
6 | CCOC(=O)C(=Cc1ccccc1[N+](=O)[O-])C(=O)OCC | -10% (active) | 10.7% |  | -31.5% (active) | 37.8% | -20.7% (active) | 47.2% | -29.4% (active) | 62.4% | 24.7%
7 | O=S(=O)(NCc1ccccc1)c1ncnc2nc[nH]c12 | 105% | 99.2% |  | 106% | 119% | 111% | 116% | 97.4% | 108% | 
8 | O=C1CC(C(F)(F)F)Cc2nc3ccc(Br)cc3cc21 (stereo not drawn) | 75.2% | 77.5% |  | 87.2% | 73.4% | 94.2% |  | 95.1% | 85.7% | 74.6%
9 | Brc1ccc(-c2nnc3c4[nH]ccc4ncn23)cc1 | 82.1% |  | 95.3% | 113% | 69.6% | 85.7% | 93.6% |  | 93.2% | 91.1%
10 | CCCCN(CCCC)CC(O)c1ccc(OCc2ccccc2)c2ccccc12 (stereo not drawn) | 9.33% (active) | 77.3% |  | 98.4% | 61.8% | 69.2% |  | 77.7% | 92.4% | 93.3%
11 | CC[C@]12C=CCN3CC[C@@]4(c5ccc(OC)cc5N(C)[C@H]4[C@@](O)(C(=O)OC)[C@@H]1OC(=O)CCC(=O)N[C@H](Cc1c[nH]c4ccccc14)C(=O)OC)[C@@H]32 | 26% [100 µM] | 0.693% [100 µM] (active) |  | -58.1% [100 µM] (active) | -38.7% [100 µM] (active) | -48.8% [100 µM] (active) | -43.8% [100 µM] (active) | -30.7% [100 µM] (active) | -18.1% [100 µM] (active) | 
12 | Oc1ccc(N=Nc2nccs2)c(O)c1 | 8.21% (active) | 20.1% |  | 87.5% | 42.9% | -1.86% (active) | 80.2% | 12.4% | 78.2% | 25.9%
13 | Cc1ccc(NC(=S)/N=c2/n(-c3ccccc3)nc3n2CCN3C2=NCCN2)cc1 | 112% | 104% |  | 98.2% | 120% | 129% | 111% | 112% |  | 
14 | CCCCNC(=O)NS(=O)(=O)Cc1ccccc1 | 108% | 95.8% |  | 108% | 97.3% | 109% |  | 112% | 107% | 
15 | c1ccc(-c2nc(N3CCCNCC3)c3nc(-c4ccccc4)oc3n2)cc1 | 0.248% (active) | -15.7% (active) |  | 87.9% | -56% (active) |  | 83.6% | -11.8% (active) |  | 76.3%
16 | O=C(N/N=C1\c2ccccc2-c2cccc(C(=O)O)c21)c1ccc(O)cc1 | 110% | 94.2% |  | 102% | 97.6% | 96.6% | 82% | 99.8% | 101% | 101%
17 | CCN=C1C=CC(=C(c2ccc(N(CC)CC)cc2)c2ccc(N(CC)CC)cc2)c2ccccc21 | -7.85% (active) | -39.8% (active) |  | -40.1% (active) | -56.7% (active) |  | -20.1% (active) | -16.3% (active) | -70.2% (active) | -18.4% (active)
18 | CCCC[C@@H](C=O)NC(=O)[C@H](CC(C)C)NC(=O)[C@H](CC(C)C)NC(=O)OCc1ccccc1 | -24.4% (active) | -10.2% (active) |  | -34.5% (active) | 8.93% (active) | -29.1% (active) |  | -2.88% (active) | 38.2% | 10.8%
19 | O=C(Nc1cccc2ccccc12)c1cc2ccccc2cc1O | 16% | 15.1% |  | 105% | 7.48% (active) |  | 32.2% | 4.52% (active) | 0.954% (active) | 
20 | CCCCCC1CCCCN1C(=O)OCCCC (stereo not drawn) | 108% | 73.2% |  | 101% |  | 104% | 122% | 91.8% | 105% | 103%
21 | CCc1ccc(NC(=O)N[C@@H](Cc2cc(F)cc(F)c2)C(=O)N[C@@H]2C(=O)N3C[C@H](O)C[C@H]3C(=O)N3CCOC[C@H]3C(=O)N[C@@H](C)C(=O)N3C[C@H](C)C[C@H]3C(=O)O[C@H]2C)cc1 | 48.3% | 17.2% |  | 46.3% | 49.4% | 16.8% |  | 107% |  | 12.8%
22 | COc1cc(C)cc2oc3oc(=N)c(C(=O)c4ccccc4)cc3c(=O)c12 | 94.5% | 116% |  | 95.2% | 93.9% |  |  | 106% | 120% | 105%
23 | CCOC(=O)C(c1ccccc1)N1C(=O)c2ccccc2C1=O (stereo not drawn) | 115% | 98% |  | 99.7% | 96.5% |  | 92.3% | 99.3% | 95.4% | 97.7%
24 | O=C1/C(=C\c2cn(CC(O)CN3CCCCC3)c3ccccc23)c2ccccc2N1c1c(Cl)cccc1Cl (stereo not drawn) | -13% (active) |  | -86.8% (active) | -92.7% (active) | -70.2% (active) | -99.6% (active) | -55.3% (active) | -56% (active) | -99.7% (active) | -68.6% (active)
25 | O=C(Nc1cccc(C2=NCCN2)c1)c1cccc(C(=O)Nc2cccc(C3=NCCN3)c2)c1 | 92.3% | 94.3% |  | 95.7% | 99.1% |  | 98.4% | 98.8% | 104% | 94.7%
26 | COc1ccc(-c2cc(-c3ccc(OC)c(OC)c3)nc(SCCCCCC(=O)NO)n2)cc1 | -1.05% (active) | 29.4% |  | 52.4% | 61.6% | 64.8% | 44.7% | 101% | 46.6% | 76.8%
